Three compounds from PubChem BioAssay (EPA / NIEHS) can be followed below.

Read-out in test [1]: TIMP metallopeptidase inhibitor 2 (TIMP2), TIMP2 (gene 7077)
The experiment in a line: BSK_KF3CT_TIMP2: BioMAP Diversity Plus: KF3CT Assay for TIMP metallopeptidase inhibitor 2 (TIMP2) Biomarker Activity (AID 2283071). Conditions: primary human keratinocytes with fibroblasts; actives raise or lower the signal. In outline:
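TIMP-2 measured by ELISA at 24 h in human keratinocyte/fibroblast primary co-cultures exposed to chemicals. Both increases and decreases were fitted against DMSO. Parallel cultures were stained with SRB for total protein as an overt-cytotoxicity check.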

Read-out in test [2]: Transforming growth factor beta 1 (TGFb1), TGFB1 (gene 7040)
Kind of test: BSK_KF3CT_TGFb1: BioMAP Diversity Plus: KF3CT Assay for Transforming growth factor beta 1 (TGFb1) Biomarker Activity (AID 2283072). Conditions: primary human keratinocytes with fibroblasts; actives raise or lower the signal. A digest of the protocol:
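ELISA quantifies TGF-b1 at 24 h post-dose in a primary human skin co-culture of keratinocytes and fibroblasts, with gain or loss judged against DMSO. Parallel SRB total-protein staining flags overt cytotoxicity.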

Read-out in test [3]: C-C motif chemokine 2 (Homo sapiens) (UniProt P13500)
The experiment in a line: BSK_KF3CT_MCP1: BioMAP Diversity Plus: KF3CT Assay for Monocyte Chemoattractant Protein 1 (MCP1/CCL2) Biomarker Activity (AID 2283073). Conditions: primary human keratinocytes with fibroblasts; actives raise or lower the signal. A digest of the protocol: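 Human keratinocyte plus foreskin fibroblast primary co-culture exposed to chemical for 24 h. MCP-1 levels measured by ELISA. Bidirectional curve fitting relative to DMSO negative control as baseline.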

Read-out in test [4]: Matrix Metallopeptidase 9 (MMP9), MMP9 (gene 4318)
The experiment in a line: BSK_KF3CT_MMP9: BioMAP Diversity Plus: KF3CT Assay for Matrix Metallopeptidase 9 (MMP9) Biomarker Activity (AID 2283074). Particulars: primary human keratinocytes with fibroblasts; actives raise or lower the signal. In outline: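 ELISA read-out of MMP-9 at 24 h post-dosing in a co-culture of human skin keratinocytes and foreskin fibroblasts. Gain or loss of signal was fitted in both directions against DMSO.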

Read-out in test [5]: urokinase plasminogen activator (uPA), PLAU (gene 5328)
Kind of test: BSK_KF3CT_uPA: BioMAP Diversity Plus: KF3CT Assay for urokinase plasminogen activator (uPA) Biomarker Activity (AID 2283075). Conditions: primary human keratinocytes with fibroblasts; actives raise or lower the signal. A digest of the protocol: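 Skin co-culture (keratinocytes + foreskin fibroblasts), human primary; 24 h post-dose; uPA by ELISA; gain/loss fit vs DMSO baseline.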

Read-out in a further test: CD40, CD40 (gene 958)
The experiment in a line: BSK_LPS_CD40: BioMAP Diversity Plus: LPS Assay for CD40 Biomarker Activity (AID 2283076). Conditions: primary human HUVEC with PBMC; actives raise or lower the signal. In outline: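 Primary human umbilical vein endothelial cells co-cultured with peripheral blood mononuclear cells, LPS-stimulated, were dosed with chemical and read 24 h later. CD40 levels were measured by ELISA and fitted bidirectionally against DMSO as negative control and baseline.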

Read-out in test [6]: E-selectin (Homo sapiens) (UniProt P16581)
Kind of test: BSK_LPS_Eselectin: BioMAP Diversity Plus: LPS Assay for Eselectin Biomarker Activity (AID 2283077). Conditions: primary human HUVEC with PBMC; actives raise or lower the signal. A digest of the protocol: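 Human umbilical vein endothelial cells co-cultured with peripheral blood mononuclear cells under LPS stimulation; E-selectin measured by ELISA 24 h after chemical dosing. Activity fitted bidirectionally against DMSO as negative control and baseline.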

Read-out in test [7]: Interleukin-8 (IL8), CXCL8 (gene 3576)
Kind of test: BSK_LPS_IL8: BioMAP Diversity Plus: LPS Assay for Interleukin-8 (IL8) Biomarker Activity (AID 2283078). Conditions: primary human HUVEC with PBMC; actives raise or lower the signal. A digest of the protocol:
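Human umbilical vein endothelial cells co-cultured with PBMC were stimulated with LPS; IL-8 levels were measured by ELISA 24 h after chemical dosing. Activity was fitted bidirectionally against DMSO as negative control and baseline.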

A short description of test [8]: BSK_LPS_SRB: Viability Assessment in the BioMAP Diversity Plus: LPS Assay (AID 2283079).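 Further: total protein by sulforhodamine B absorbance as a cytotoxicity measure; measured one day after compound addition.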 Conditions: primary human HUVEC with PBMC. A digest of the protocol: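 Human umbilical vein endothelial cells co-cultured with PBMC (LPS system) were dosed for 24 h. Total protein was stained with 0.1% sulforhodamine B after 10% TCA fixation, read at 560 nm, and fitted bidirectionally against DMSO baseline.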

Read-out in test [9]: Interleukin-1 alpha (IL1a), IL1A (gene 3552)
Kind of test: BSK_LPS_IL1a: BioMAP Diversity Plus: LPS Assay for Interleukin-1 alpha (IL1a) Biomarker Activity (AID 2283080). Particulars: primary human HUVEC with PBMC; actives raise or lower the signal. A digest of the protocol:
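Human umbilical vein endothelial cells co-cultured with peripheral blood mononuclear cells were LPS-stimulated and exposed to test chemicals for 24 h. IL-1 alpha was quantified by ELISA, with bidirectional curve fitting against DMSO as the negative control and baseline.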

Read-out in test [10]: Monocyte Chemoattractant Protein-1 (MCP1), CCL2 (gene 6347)
The experiment in a line: BSK_LPS_MCP1: BioMAP Diversity Plus: LPS Assay for Monocyte Chemoattractant Protein-1 (MCP1) Biomarker Activity (AID 2283081). Conditions: primary human HUVEC with PBMC; actives raise or lower the signal. A digest of the protocol:
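HUVEC plus PBMC co-culture (human primary cells, LPS system) exposed to test chemical for 24 h; MCP-1 measured by ELISA. Bidirectional curve fitting against DMSO baseline; parallel SRB total-protein staining flags overt cytotoxicity.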

The nature of test [11]: BSK_LPS_PGE2: BioMAP Diversity Plus: LPS Assay for Prostaglandin E2 (PGE2) Biomarker Activity (AID 2283082). Particulars: primary human HUVEC with PBMC; actives raise or lower the signal. In outline:
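PGE2 release measured by ELISA in an LPS-activated co-culture of human umbilical vein endothelial cells and peripheral blood mononuclear cells, read at 24 h post-dosing. DMSO served as baseline for bidirectional curve fitting.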

Read-out in test [12]: Macrophage colony-stimulating factor (MCSF), CSF1 (gene 1435)
The experiment in a line: BSK_LPS_MCSF: BioMAP Diversity Plus: LPS Assay for Macrophage colony-stimulating factor (MCSF) Biomarker Activity (AID 2283083). Particulars: primary human HUVEC with PBMC; actives raise or lower the signal. A digest of the protocol:
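Human umbilical vein endothelial cells co-cultured with peripheral blood mononuclear cells were exposed to compound for 24 h. M-CSF levels were measured by ELISA, and bidirectional curve fitting used DMSO as the negative control and baseline.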

Read-out in test [13]: Tissue Factor, F3 (gene 2152)
The experiment in a line: BSK_LPS_TissueFactor: BioMAP Diversity Plus: LPS Assay for Tissue Factor Biomarker Activity (AID 2283084). Particulars: primary human HUVEC with PBMC; actives raise or lower the signal. In outline:
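Human umbilical vein endothelial cells co-cultured with peripheral blood mononuclear cells were dosed and stimulated with LPS. Cell-surface CD142 was quantified by ELISA at 24 h. Activity was fitted bidirectionally against DMSO baseline.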

Read-out in test [14]: Tumor necrosis factor (Homo sapiens) (UniProt P01375)
Kind of test: BSK_LPS_TNFa: BioMAP Diversity Plus: LPS Assay for Tumour Necrosis Factor alpha (TNFa) Biomarker Activity (AID 2283085).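 On AC50: TNFa protein level quantified by ELISA in the co-culture.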 Conditions: primary human HUVEC with PBMC; actives raise or lower the signal. In outline: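 TNFa was quantified by ELISA in LPS-activated co-cultures of human endothelial cells and PBMC, 24 h post-dosing. Both increases and decreases versus DMSO were fitted.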

Read-out in the next test: CD38, CD38 (gene 952)
The experiment in a line: BSK_SAg_CD38: BioMAP Diversity Plus: SAg Assay for CD38 Biomarker Activity (AID 2283087). Conditions: primary human HUVEC with PBMC; actives raise or lower the signal. In outline: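 CD38 quantified by ELISA (fluorescence) in a superantigen-activated endothelial cell–PBMC co-culture at 24 h post-dose. Activity fitted in both directions relative to DMSO; parallel SRB and Alamar Blue cytotoxicity read-outs.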

Read-out in test [15]: Vascular cell adhesion molecule 1 (VCAM1), VCAM1 (gene 7412)
Kind of test: BSK_LPS_VCAM1: BioMAP Diversity Plus: LPS Assay for Vascular cell adhesion molecule 1 (VCAM1) Biomarker Activity (AID 2283086). Conditions: primary human HUVEC with PBMC; actives raise or lower the signal. A digest of the protocol: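 VCAM-1 quantified by ELISA in an LPS-activated co-culture of human endothelial cells and peripheral blood mononuclear cells, read 24 h post-treatment. Fitted in both directions versus DMSO; parallel SRB staining flags overt cytotoxicity.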

Read-out in test [16]: Monocyte Chemoattractant Protein-1 (MCP1), CCL2 (gene 6347)
Kind of test: BSK_SAg_MCP1: BioMAP Diversity Plus: SAg Assay for Monocyte Chemoattractant Protein-1 (MCP1) Biomarker Activity (AID 2283090). Particulars: primary human HUVEC with PBMC; actives raise or lower the signal. A digest of the protocol: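 Values derive from bidirectional fitting of ELISA-measured MCP1 against DMSO controls. Readings were taken 24 h after dosing human vascular endothelial cells co-cultured with peripheral blood mononuclear cells under superantigen stimulation.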

Read-out in another test: CD69, CD69 (gene 969)
Kind of test: BSK_SAg_CD69: BioMAP Diversity Plus: SAg Assay for CD69 Biomarker Activity (AID 2283089). Particulars: primary human HUVEC with PBMC; actives raise or lower the signal. A digest of the protocol: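 Primary human vascular co-culture (umbilical vein endothelium with peripheral blood mononuclear cells) exposed to test chemical for 24 h. CD69 levels quantified by fluorescence ELISA; DMSO served as negative control for bidirectional fitting.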

Active and inactive are the calls of the source. How the source made its calls: active means hit-call score of the fitted dose curve at least 0.9, where 1 is the maximum; inactive means score below 0.9.

Chain of E-selectin (Homo sapiens) (P16581 whole entry, looked up): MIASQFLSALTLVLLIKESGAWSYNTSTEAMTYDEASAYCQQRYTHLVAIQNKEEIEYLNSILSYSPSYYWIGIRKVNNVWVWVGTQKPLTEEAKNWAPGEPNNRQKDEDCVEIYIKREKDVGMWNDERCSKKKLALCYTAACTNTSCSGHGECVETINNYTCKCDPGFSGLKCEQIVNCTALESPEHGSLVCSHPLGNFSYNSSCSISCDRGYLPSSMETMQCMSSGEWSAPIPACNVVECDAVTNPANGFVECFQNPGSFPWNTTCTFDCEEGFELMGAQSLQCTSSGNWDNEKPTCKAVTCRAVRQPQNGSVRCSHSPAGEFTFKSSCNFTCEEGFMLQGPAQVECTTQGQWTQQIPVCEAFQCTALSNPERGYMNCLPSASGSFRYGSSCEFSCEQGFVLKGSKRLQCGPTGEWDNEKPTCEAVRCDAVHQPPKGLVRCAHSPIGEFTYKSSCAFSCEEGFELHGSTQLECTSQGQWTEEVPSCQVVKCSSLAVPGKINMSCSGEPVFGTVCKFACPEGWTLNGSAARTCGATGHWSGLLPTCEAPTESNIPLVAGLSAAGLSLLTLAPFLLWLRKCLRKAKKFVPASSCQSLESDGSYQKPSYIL
Chain of Tumor necrosis factor (Homo sapiens) (P01375 whole entry, looked up): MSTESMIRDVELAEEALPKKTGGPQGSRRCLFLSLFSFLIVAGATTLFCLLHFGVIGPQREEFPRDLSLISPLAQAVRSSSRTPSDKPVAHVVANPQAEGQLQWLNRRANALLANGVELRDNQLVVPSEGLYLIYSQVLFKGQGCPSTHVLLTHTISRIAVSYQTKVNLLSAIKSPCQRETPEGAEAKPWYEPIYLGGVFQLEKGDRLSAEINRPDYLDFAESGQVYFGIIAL

For the compound `CCCSP(=O)(OCC)Oc1ccc(Br)cc1Cl` (stereo not drawn), the outcome in test [1] is “inactive”; in [2], “inactive”; in test [3] it was “inactive”; in test [4] it was “inactive”; in test [5], “inactive”; in the test with CD40, CD40 (gene 958), “inactive”. The result in [6], in test [8], in test [9], in test [10], in [11] and in test [12] was inactive. Also, the outcome in [13] was inactive. Moreover, the AC50 in test [7] was 30.2 µM (active); in test [14] it was 35.3 µM (active); in the test with CD38, CD38 (gene 952), 30.5 µM (active).

As for `CNc1cnn(-c2cccc(C(F)(F)F)c2)c(=O)c1Cl`, the outcome in test [1] was “inactive”; in test [2], “inactive”; in test [3], “inactive”; in test [4], “inactive”; in [5], “inactive”; with CD40, CD40 (gene 958) it was “inactive”. In addition, the outcome in test [6], in [7], in test [8], in test [9], in test [10] and in test [11] was inactive. In addition, the outcome in [12], in [13], in test [14], in test [15] and in test [16] was inactive. Further, the AC50 with CD38, CD38 (gene 952) is 9.82 µM (active).

As to `CCNc1nc(Cl)nc(NC(C)(C)C#N)n1`, the outcome was “inactive” in test [1]; “inactive” in [2]; “inactive” in [3]; “inactive” in test [4]; “inactive” in test [5]; “inactive” in the test with CD40, CD40 (gene 958). Moreover, the outcome in test [6], in test [7], in test [8], in test [9], in [10] and in [11] was inactive. Besides, the outcome in test [12] is “inactive”; in [13] it was “inactive”; in [15], “inactive”; with CD38, CD38 (gene 952), “inactive”; with CD69, CD69 (gene 969), “inactive”; in test [16], “inactive”. The AC50 in test [14] is 3.97 µM (active).
